Here are results for eight compounds from PubChem BioAssay (NCI).

The panel holds about 83,000 compounds, 20% with a hit somewhere; the sample as a whole holds those more often.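 96-well plates, one dose, 48 hours. Percent growth reported; active if below 10.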 Unmarked numbers belong to inactive results. Calls of active or inactive are those of the source.

Among the test systems are NCI-H23 lung; NCI-H226 lung; NCI-H322M lung; HOP-62 NSCLC; NCI-H460 lung; HOP-92 NSCLC; A549/ATCC NSCLC; 786-0 renal; COLO 205 colon; DU-145 prostate; K-562 leukemia; MALME-3M melanoma; MDA-MB-231 breast; RXF 393 renal; SF-268 CNS; SF-295 CNS; SF-539 CNS; UACC-257 melanoma; M14 melanoma; NCI-H522 lung.
Assay in all cases: NCI-60 one-dose screen, 48 h (100 = growth as untreated, 0 = no growth, -100 = all killed)
Common to all, as to details: 10 µM unless noted

For `COc1cc2c(cc1-c1c(C)noc1C)ncc1nc(CN3CCOCC3)n([C@H](C)COC(F)F)c12`, the growth is 45.4% in the assay with NCI-H23 lung; 58% with NCI-H226 lung; 38.5% with NCI-H322M lung; 16.6% in the assay on HOP-62 NSCLC; 51.9% in the assay with NCI-H460 lung; 5.85% (active) with HOP-92 NSCLC. Further, the growth with A549/ATCC NSCLC is 37.6%; in the assay on 786-0 renal it was 45.5%; in the assay with COLO 205 colon, 14.7%; in the assay with DU-145 prostate it was 62.2%; with K-562 leukemia it was 28%; in the assay on MALME-3M melanoma, 37.8%. Besides, the growth is 29.5% with MDA-MB-231 breast; 35.1% in the assay with RXF 393 renal; 55.2% with SF-268 CNS; 40.3% in the assay on SF-295 CNS; 35.1% in the assay on SF-539 CNS; 26.3% in the assay on UACC-257 melanoma. Also, the growth in the assay on M14 melanoma was 40.1%.
On to `Cc1cc(Cl)nc(N2CCN(CCNc3ccnc4cc(Cl)ccc34)CC2)n1`, for which the growth with NCI-H23 lung is 27.2%; in the assay with NCI-H226 lung it was 59.8%; in the assay with NCI-H322M lung, 75.2%; in the assay on HOP-62 NSCLC, 68.2%; in the assay with NCI-H460 lung, 48.3%; with HOP-92 NSCLC it was 27.9%. For the same compound, the growth in the assay with A549/ATCC NSCLC was 58.2%; with 786-0 renal, 49.1%; in the assay with COLO 205 colon, -50.1% (active); with DU-145 prostate, 66.6%; in the assay on K-562 leukemia, 10.5%; in the assay on MALME-3M melanoma, 41.8%. For the same compound, the growth in the assay with MDA-MB-231 breast is 49.5%; with RXF 393 renal, 61.5%; in the assay on SF-268 CNS, 72.2%; with SF-295 CNS it was 36.4%; in the assay on SF-539 CNS it was 31.7%; in the assay with UACC-257 melanoma, 13.5%. In addition, the growth in the assay with M14 melanoma is 30.9%.
As for `N#Cc1c(-c2ccc(Br)cc2)nc2c(N=Nc3ccc(S(N)(=O)=O)cc3)c(N)nn2c1N`, the growth was 63.7% in the assay with NCI-H23 lung; 66.2% in the assay with NCI-H226 lung; 74.7% in the assay with NCI-H322M lung; 52.2% in the assay on HOP-62 NSCLC; 37.1% with NCI-H460 lung; 31.5% with HOP-92 NSCLC. Besides, the growth in the assay on A549/ATCC NSCLC is 68.4%; with 786-0 renal it was 69.9%; with COLO 205 colon, 25.5%; with DU-145 prostate it was 33.2%; with K-562 leukemia, 36.3%; with MALME-3M melanoma, 57.7%. Moreover, the growth in the assay with MDA-MB-231 breast is 41.2%; with RXF 393 renal it was 42.2%; in the assay with SF-268 CNS, 55.9%; in the assay on SF-295 CNS, 61.9%; in the assay on SF-539 CNS, 38.6%; in the assay with UACC-257 melanoma, 82.6%. Moreover, the growth with M14 melanoma was 41.4%.
Turning to `CN(C)CCCC1(c2ccc(F)cc2)OCc2cc(-c3csc4ccccc34)ccc21` (configuration not stated), the growth in the assay with NCI-H23 lung was 48.2%; with NCI-H226 lung it was 87.3%; in the assay with NCI-H322M lung, 27%; in the assay with HOP-62 NSCLC, 39.2%; in the assay on NCI-H460 lung it was -89.9% (active); with HOP-92 NSCLC it was 26.4%. Also, the growth in the assay with A549/ATCC NSCLC is 24.4%; in the assay with 786-0 renal, 52.8%; in the assay on COLO 205 colon, -67.8% (active); in the assay with DU-145 prostate, -0.822% (active); in the assay on K-562 leukemia, -31.8% (active); in the assay on MALME-3M melanoma it was -92.1% (active). Also, the growth in the assay with MDA-MB-231 breast is 10.6%; in the assay with RXF 393 renal it was 4.01% (active); in the assay with SF-268 CNS it was 38.6%; in the assay on SF-295 CNS, -52% (active); with SF-539 CNS, -81.7% (active); in the assay with UACC-257 melanoma, -48% (active). Also, the growth in the assay on M14 melanoma is -57% (active).
Regarding `O=C(/C=C/c1cn(-c2ccccc2)nc1-c1ccccc1)CCC(=O)NO`, the growth in the assay on NCI-H23 lung is 99.3%; in the assay on NCI-H226 lung, 93.9%; in the assay on NCI-H322M lung, 106%; in the assay on HOP-62 NSCLC it was 93.3%; in the assay on NCI-H460 lung it was 113%; in the assay with HOP-92 NSCLC it was 109%. For the same compound, the growth in the assay with A549/ATCC NSCLC was 91.5%; in the assay with 786-0 renal, 97.3%; with COLO 205 colon, 107%; in the assay on DU-145 prostate, 112%; in the assay on K-562 leukemia, 99.6%; in the assay with MALME-3M melanoma it was 104%. The growth with MDA-MB-231 breast was 105%; in the assay on RXF 393 renal, 102%; with SF-268 CNS, 97%; in the assay on SF-295 CNS it was 96.1%; in the assay with SF-539 CNS, 113%; in the assay with UACC-257 melanoma, 92.7%. Besides, the growth in the assay on M14 melanoma is 100%.
Turning to `O=C1NC(=O)C(c2coc3cc(Br)ccc23)=C1c1c[nH]c2ccccc12`, the growth is 77.5% in the assay with NCI-H23 lung; 67.2% in the assay on NCI-H226 lung; 77.7% with NCI-H322M lung; 38.9% in the assay on HOP-62 NSCLC; 19.5% with NCI-H460 lung; 70.4% in the assay on HOP-92 NSCLC. Also, the growth in the assay on A549/ATCC NSCLC is 33.5%; in the assay on 786-0 renal it was 69.5%; in the assay on COLO 205 colon, 35.1%; in the assay with DU-145 prostate, 65.1%; in the assay on K-562 leukemia it was 11.5%; with MALME-3M melanoma, 66.2%. For the same compound, the growth with MDA-MB-231 breast was 59.4%; with RXF 393 renal it was 75.3%; in the assay on SF-268 CNS, 43.1%; in the assay with SF-295 CNS, 71.1%; in the assay with SF-539 CNS, 64.7%; in the assay with UACC-257 melanoma, 72%. Further, the growth in the assay with M14 melanoma was 31.5%.
For the compound `COC(=O)c1c(C)nc(C)c2c1C(=O)C=C(NCc1ccccc1)C2=O`, the growth with NCI-H23 lung was 72%; in the assay on NCI-H226 lung, 93.9%; in the assay on NCI-H322M lung it was 92.5%; with HOP-62 NSCLC it was 91.2%; in the assay on NCI-H460 lung it was 67.1%; with HOP-92 NSCLC it was 117%. Further, the growth was 103% in the assay on A549/ATCC NSCLC; 84.7% in the assay with 786-0 renal; 78.5% with COLO 205 colon; 95.8% in the assay on DU-145 prostate; 69.1% with K-562 leukemia; -1.94% (active) in the assay on MALME-3M melanoma. Besides, the growth with MDA-MB-231 breast was 70.3%; in the assay on RXF 393 renal it was 94.5%; with SF-268 CNS, 78.8%; with SF-295 CNS it was 87.2%; in the assay on SF-539 CNS, 96.9%; in the assay on UACC-257 melanoma it was 104%. The growth with M14 melanoma was 66.9%.
As to `Clc1ccc(-c2nc(C(Cl)Cl)nc3cc(-c4ccccc4)nn23)cc1`, the growth is -3.66% (active) with NCI-H23 lung; 84.6% in the assay on NCI-H226 lung; -50.5% (active) in the assay with NCI-H322M lung; 14.6% in the assay on HOP-62 NSCLC; 49.4% in the assay with HOP-92 NSCLC; 22.6% with NCI-H522 lung. Besides, the growth in the assay on A549/ATCC NSCLC is -12.7% (active); in the assay with 786-0 renal it was 79.9%; in the assay with COLO 205 colon, -8.35% (active); in the assay with DU-145 prostate, -2.59% (active); in the assay with K-562 leukemia it was 33.2%; in the assay with MALME-3M melanoma it was 46.4%. For the same compound, the growth with MDA-MB-231 breast is 36.9%; in the assay with RXF 393 renal, -55% (active); in the assay with SF-268 CNS, 41.7%; in the assay with SF-295 CNS it was 14.3%; in the assay with SF-539 CNS it was 44%; with UACC-257 melanoma, 52.5%. Further, the growth in the assay on M14 melanoma is 24.2%.
